Test results published in the supplement of paper PMC8047044.

Assays:
Neuro-2a [1] = assay: neurite formation score, plate-normalized to DMSO control mean 5.04 (score (0-8 scale)); higher = more or longer neurites; conditions: 1 µM
Protocol: (§1)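 Neuro-2a mouse neuroblastoma cells in PLL-coated 96-well plates were pre-treated for 1 h in DMEM(+) with each kinase inhibitor at 1 µM, then switched to serum-free DMEM(-) with inhibitor to induce neurite outgrowth and fixed about 2-3 h later. Three blinded observers scored neurite formation from 0 (no neurites) to 8 (long neurites on almost all cells).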

Neuro-2a [2] = assay: as above; conditions: 0.1 µM
Protocol: as §1, with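 “at 0.1” for “at 1”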

| Structure (SMILES) | neurite formation score (Neuro-2a [1]) | neurite formation score (Neuro-2a [2]) |
| --- | --- | --- |
| Brc1c(Br)c(Br)c2n[nH]nc2c1Br | 5.47 | 5.09 |
| CC(C)CC(=O)Nc1n[nH]c2c1CN(C(=O)C1CCN(C)CC1)C2(C)C | 4.57 | 4.54 |
| O=c1c(-c2ccc(O)cc2)coc2cc(O)cc(O)c12 [Genistein] | 4.57 | 3.38 |
| Cc1c(NC(=O)OC[C@@H]2COCCN2)cn2ncnc(Nc3ccc4c(cnn4Cc4cccc(F)c4)c3)c12 | 2.91 | 3.71 |
| Cc1ccc(S(=O)(=O)/C=C/C#N)cc1 | 5.14 | 2.42 |
| COc1cc(N2CCC(N3CCN(C)CC3)CC2)ccc1Nc1ncnc(Nc2ccccc2S(=O)(=O)C(C)C)n1 | 5.24 | 4.38 |
| COc1cc(Nc2ncc(F)c(Nc3ccc4c(n3)N(COP(=O)(O)O)C(=O)C(C)(C)O4)n2)cc(OC)c1OC [Fostamatinib (R788)] | 4.8 | 3.76 |
| N[C@@H]1CCCN(c2c(/C=C3\SC(=O)NC3=O)cccc2-c2ccccc2)C1 | 5.36 | 5.25 |
| CCCCCCCCCCCCCC(=O)OC[C@H](CO)OC(=O)CCCCCCCCCCCCC [1,2-Dimyristoyl-sn-glycerol] | 4.88 | 5.08 |
| COc1c(OCCCN2CCOCC2)ccc2c3n(c(=NC(=O)c4cnc(N)nc4)nc12)CCN3 [BAY 80-6946 (Copanlisib)] | 4.14 | 4.76 |
| Cn1sc(=O)n(Cc2ccccc2)c1=O | 2.96 | 4.25 |
| COc1cc(C(=O)NC2CCN(C)CC2)c(F)cc1Nc1ncc2c(n1)N(C1CCCC1)CC(F)(F)C(=O)N2C | 5.54 | 5.08 |
| CCCCCCCCCCCCc1ccc(S(=O)(=O)Nc2nncs2)cc1 | 4.24 | 5.54 |
